Reference: PubChem BioAssay (NCATS)
Inconclusive results are not listed. Activity calls are given as the source filed them. The call rests on the fitted dose curve; in most records, active means well fitted curve in the direction sought with a large enough effect; inconclusive means small, poorly fitted or top-dose-only effect, or another doubt; inactive means no such curve, though single readings can be large; an effect the other way counts as inactive or inconclusive.

Key:
[1] = target: Glutathione peroxidase 1 (Homo sapiens) (UniProt P07203); test: Primary qHTS Assay for Inhibitors of Recombinant Selenoprotein Glutathione Peroxidase 1 (GPX1) (AID 1845191); further: nearly all actives have a fitted effect of over 65% in size; on activity, negative = inhibition: on the % scale 0 is the no-effect control and ±100 the full control effect
Glutathione peroxidase 1 (Homo sapiens), sequence (P07203 whole entry, looked up): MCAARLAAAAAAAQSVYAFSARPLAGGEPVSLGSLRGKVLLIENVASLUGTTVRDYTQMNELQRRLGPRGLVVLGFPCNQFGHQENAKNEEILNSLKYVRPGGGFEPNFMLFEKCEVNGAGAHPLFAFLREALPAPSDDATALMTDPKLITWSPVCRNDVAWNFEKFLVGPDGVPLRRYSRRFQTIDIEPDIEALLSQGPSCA
In short: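 GR-coupled readout: NADPH consumption tracked by fluorescence, ex 340/em 450 nm, at t=0 and after 15 min at RT. Final mix 10 nM GPX1, 1 mM GSH, 0.5 mM CHP, 0.5 mM NADPH, 100 nM GR, 0.01% BSA, following 30 min enzyme–compound preincubation.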

[2] = target: Phospholipid hydroperoxide glutathione peroxidase GPX4 (Homo sapiens) (UniProt P36969); test: Primary qHTS Assay for Inhibitors of Recombinant Selenoprotein Glutathione Peroxidase 4 (GPX4) (AID 1845192); further: nearly all actives have a fitted effect of over 65% in size; on activity change, negative = inhibition: series mostly up to about 50 µM; on the % scale 0 is the no-effect control and ±100 the full control effect
Phospholipid hydroperoxide glutathione peroxidase GPX4 (Homo sapiens), sequence (P36969 whole entry, looked up): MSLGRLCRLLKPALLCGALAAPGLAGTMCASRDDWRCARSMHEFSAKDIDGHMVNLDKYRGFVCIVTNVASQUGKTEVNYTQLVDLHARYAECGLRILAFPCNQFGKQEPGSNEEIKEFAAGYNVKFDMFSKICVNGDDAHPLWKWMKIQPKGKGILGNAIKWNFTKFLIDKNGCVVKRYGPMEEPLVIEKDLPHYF
In short: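 Steps: GPX4 plus compound, 30 min RT; add GR/GSH/NADPH master mix; start with cumene hydroperoxide; read 340/450 nm fluorescence at 0 and 15 min. Finals were 200 nM GPX4, 1 mM GSH, 0.5 mM CHP, 0.5 mM NADPH, 100 nM GR.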

[3] = target: Luciferin 4-monooxygenase (Photinus pyralis) (UniProt P08659); test: Primary firefly luciferase (FLuc) qHTS assay for identification of artifact compounds. (AID 1845220); further: nearly all actives have a fitted effect of over 60% in size; further: potency means the concentration at half of the fitted maximal effect;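 on activity change, negative = inhibition: series mostly up to about 54 µM; plate controls were DMSO vehicle for no effect and no enzyme for full effect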
In short: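 Titrated compounds were incubated 15 min at RT, protected from light, with luciferin and ATP at 10 uM; reaction started with 10 nM FLuc, luminescence imaged at 5 min, and concentration-response fitted by Hill equation.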

[4] = Primary fluorescence-based thiol-reactive (MSTI) qHTS assay for identification of artifact compounds. (AID 1845221);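 further: series mostly up to about 54 µM; thiol-reactive compounds lower the probe fluorescence signal; nearly all actives have a fitted effect of over 65% in size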
In short: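 Thiol-reactive compounds detected by quenching of 4 uM MSTI fluorescence (525/598 nm) after 1 h room-temperature dark incubation in PBS pH 7.4, 2% DMSO. qHTS titration; percent inhibition Hill-fitted against Acetyl-MSTI/MSTI controls.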

[5] = test system: Nanoluciferase (engineered Oplophorus gracilirostris luciferase); test: Primary Nanoluciferase (NLuc) qHTS assay for identification of artifact compounds. (AID 1845222); further: potency means the concentration at half of the fitted maximal effect;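 on activity, negative = inhibition: NLuc secreted into diluted conditioned medium of S16 cells; series mostly up to about 54 µM; 0% = DMSO and -100% = no enzyme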
In short: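 qHTS format, against NLuc in S16 cell-conditioned medium. Nano-Glo substrate 1:100 was added after 15 min at room temperature. Luminescence was taken after a further 5 min.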

[6] = Primary redox qHTS assay for identification of artifact compounds. (AID 1845223);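 further: 0% = DMSO and 100% = reference compound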
In short: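 Redox-cycling detection via DTT (250 uM final) oxidation coupled to Amplex Red (25 uM)/HRP (250 mU/mL) in HBSS. 15 min preincubation plus 30 min after DTT, room temperature. Ex/Em 525/598 nm; 4-parameter Hill fit against DMSO and 10 uM DA3003.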

CC(=O)O[C@@H]1c2c3c(cc(O)c2C(=O)O[C@@H]1C)O[C@@]1(C)[C@@H](O)C[C@H]2C(C)(C)C(=O)C=C[C@]2(C)[C@@H]1C3
inactive: Potency [1] | Potency [2] | Potency [3] | Potency [4] | Potency [5] | Potency [6]

COc1ccc([C@@]2(O)c3c(ccc(CC=C(C)C)c3O)NC(=O)[C@@H]2OC)cc1
inactive: Potency [1] | Potency [2] | Potency [3] | Potency [4] | Potency [5] | Potency [6]

Cc1ccccc1-n1c([C@H](C)Nc2nc(N)nc3nc[nH]c23)nc2cccc(C)c2c1=O
inactive: Potency [1] | Potency [2] | Potency [3] | Potency [4] | Potency [5] | Potency [6]

C[C@H](Oc1ccc(S(C)(=O)=O)cc1C(=O)N1CCN(c2ncc(C(F)(F)F)cc2F)CC1)C(F)(F)F
inactive: Potency [1] | Potency [2] | Potency [3] | Potency [4] | Potency [5] | Potency [6]

CC(C)CNCc1ccc(-c2ccccc2S(=O)(=O)N2CCCC2)cc1
inactive: Potency [1] | Potency [2] | Potency [3] | Potency [4] | Potency [5] | Potency [6]

CSc1ccc(C(=O)N[C@@H]2CCCC[C@@H]2NC(=O)CNC(=O)c2cc(C(F)(F)F)ccc2NC(=O)NC(C)C)cc1
inactive: Potency [1] | Potency [2] | Potency [3] | Potency [4] | Potency [5] | Potency [6]

C=C(C)[C@@H]1CC[C@]2(C)CC[C@]3(C)[C@H](CC[C@@H]4[C@@]5(C)CC[C@@H](O)C(C)(C)[C@@H]5CC[C@]43C)[C@@H]12
inactive: Potency [1] | Potency [2] | Potency [3] | Potency [4] | Potency [5] | Potency [6]

CC(=O)O[C@@H](CO[C@@H]1O[C@H](CO)[C@H](O)[C@H](O)[C@H]1O)[C@]1(C)C=C2CC[C@@H]3C(C)(C)[C@@H](O)CC[C@@]3(C)[C@@H]2CC1
inactive: Potency [1] | Potency [2] | Potency [3] | Potency [4] | Potency [5] | Potency [6]

COCCN1CCN(Cc2ccc(-c3n[nH]c4c3C(=O)c3c(NC(=O)NN5CCOCC5)cccc3-4)cc2)CC1
inactive: Potency [1] | Potency [2] | Potency [3] | Potency [4] | Potency [5] | Potency [6]

CC(=O)O[C@H]1CC[C@H](C)[C@@]2(C)[C@H](OC(C)=O)c3c(C)coc3C(=O)[C@H]12
inactive: Potency [1] | Potency [2] | Potency [3] | Potency [4] | Potency [5] | Potency [6]

CCc1ccc(Cc2ccc3c(c2)[C@]2(OC3)O[C@H](CO)[C@@H](O)[C@H](O)[C@H]2O)cc1
inactive: Potency [1] | Potency [2] | Potency [3] | Potency [4] | Potency [5] | Potency [6]

C=CC1C(OC2OC(CO)C(O)C(O)C2O)OC=C(C(=O)OC)C1CC(=O)OCC1C(C)C(O)CC1C(CO)COC(=O)CC1C(C(=O)O)=COC(OC2OC(CO)C(O)C(O)C2O)/C1=C\C (configuration not stated)
inactive: Potency [1] | Potency [2] | activity change, negative = inhibition [3] -4.67% [at 11.6 µM] | activity change, negative = thiol reactive [4] 7.86% [at 11.5 µM] | activity, negative = inhibition [5] -0.732% [at 11.6 µM] | redox activity (% of DA3003) [6] 14.1% [at 11.5 µM]

CC[C@]12C=CCN3CC[C@@]4(c5cc([C@@]6(C(=O)OC)C[C@H]7C[C@@H](C(C)(F)F)CN(Cc8c6[nH]c6ccccc86)C7)c(OC)cc5N(C)[C@H]4[C@@](O)(C(=O)OC)[C@@H]1OC(C)=O)[C@@H]32
inactive: Potency [1] | Potency [2] | Potency [3] | Potency [4] | Potency [5] | Potency [6]

CC1=CC(=O)C2C(C)(C)CCC[C@]2(C)[C@H]1CO (some centres not stated)
inactive: Potency [1] | Potency [2] | Potency [3] | Potency [4] | Potency [5] | Potency [6]

CC(C)(C)CCN1C[C@@H]2C(CNC(=O)c3cc(Cl)cc(Cl)c3)[C@@H]2C1 (some centres not stated)
inactive: Potency [1] | Potency [2] | Potency [3] | Potency [4] | Potency [5] | Potency [6]

CCC(C)C(=O)OC1CC(C)C=C2C=CC(C)C(CCC(O)CC(O)CC(=O)O)C21 (configuration not stated)
inactive: Potency [1] | Potency [2] | Potency [3] | Potency [4] | Potency [5] | Potency [6]

CC[C@@](C)(Nc1ccnc(-c2c[nH]c3ncccc23)n1)C(=O)NCC(F)(F)F
inactive: Potency [1] | Potency [2] | Potency [3] | Potency [4] | Potency [5] | Potency [6]

COC(=O)CCC(=O)OC[C@]1(C)CCC[C@@]2(C)C3CC[C@]4(C)C=CC3(CCC12)C4 (some centres not stated)
inactive: Potency [1] | Potency [2] | Potency [3] | Potency [4] | Potency [5] | Potency [6]

NC(=O)c1csc(C2OC(CO)C(O)C2O)n1 (configuration not stated)
inactive: Potency [1] | Potency [2] | Potency [3] | Potency [4] | Potency [5] | Potency [6]

C=C1[C@H](OC(C)=O)[C@H]2[C@@H](OC(C)=O)[C@](C)(OC(C)=O)C[C@]2(OC(C)=O)C(=O)[C@H](C)/C=C/C(C)(C)C(=O)[C@H](OC(=O)C(C)C)[C@H]1OC(C)=O
inactive: Potency [1] | Potency [2] | Potency [3] | Potency [4] | Potency [5] | Potency [6]

CC(C)(C)NC(=O)[C@@H](c1cccnc1)N(C(=O)c1ccco1)c1ccc(C(C)(C)C)cc1
inactive: Potency [1] | Potency [2] | Potency [3] | Potency [4] | Potency [6]

C[C@@H]1O[C@@H](O[C@H]2[C@H](O)[C@@H](O)[C@H](OC3CCC4(C)C5CCC(C)(C(CO)OC6OC(CO)C(O)C(O)C6O)CC5=CCC4C3(C)C)O[C@@H]2CO)[C@H](O)[C@H](O)[C@H]1O (some centres not stated)
inactive: Potency [1] | Potency [2] | Potency [3] | Potency [4] | Potency [5] | Potency [6]

CC#CC(=O)N1CCC[C@H]1c1nc(-c2ccc(C(=O)Nc3ccccn3)cc2)c2c(N)nccn12
inactive: Potency [1] | Potency [2] | Potency [3] | Potency [4] | Potency [5] | Potency [6]

C=C(C(=O)O)C1CC2=C(C)CCCC2(C)C[C@@H]1O (some centres not stated)
inactive: Potency [1] | Potency [2] | Potency [3] | Potency [4] | Potency [5] | Potency [6]

O=C(NOCC(O)CO)c1ccc(F)c(F)c1Nc1ccc(I)cc1F (configuration not stated)
inactive: Potency [1] | Potency [2] | Potency [3] | Potency [4] | Potency [5] | Potency [6]

CC1(C)CC2C(O)c3cocc3CC(C)(O)C2C1 (configuration not stated)
inactive: Potency [1] | Potency [2] | Potency [3] | Potency [4] | Potency [5] | Potency [6]

Cc1noc(-c2ccc(-c3ccc(CC(=O)O)cc3)cc2)c1NC(=O)O[C@H](C)c1ccccc1
active: Potency [5] 10.7 µM
inactive: Potency [1] | Potency [2] | Potency [3] | Potency [4] | Potency [6]

COc1ccc(N2CCOCC2)c2sc(NC(=O)N3CCC(C)(O)CC3)nc12
inactive: Potency [1] | Potency [2] | Potency [3] | Potency [5]

C[C@@H]1O[C@@H](O[C@H]2[C@H](OC(=O)[C@]34CCC(C)(C)C[C@H]3C3=CCC5[C@@]6(C)C[C@H](O)[C@H](O[C@@H]7O[C@H](CO)[C@@H](O)[C@H](O)[C@H]7O)[C@@](C)(CO)C6[C@H](O)C[C@@]5(C)[C@]3(C)C[C@H]4O)OC[C@H](O)[C@@H]2O)[C@H](O)[C@H](O)[C@H]1O[C@@H]1OC[C@@H](O)[C@H](O[C@H]2OC[C@](O)(CO)[C@H]2O)[C@H]1O (some centres not stated)
inactive: outcome [1] inactive [at 9.52 µM] | activity change, negative = inhibition [2] 1.35% [at 9.73 µM] | activity change, negative = inhibition [3] 2.14% [at 11.6 µM] | activity change, negative = thiol reactive [4] 482% [at 11.5 µM] | activity, negative = inhibition [5] 4.86% [at 11.6 µM] | redox activity (% of DA3003) [6] 4.44% [at 11.5 µM]

CCC(Nc1ncnc2nc[nH]c12)c1nc2cccc(F)c2c(=O)n1-c1ccccc1 (configuration not stated)
inactive: Potency [1] | Potency [2] | Potency [3] | Potency [4] | Potency [5] | Potency [6]

CC(C)N(CCCCOCC(=O)NS(C)(=O)=O)c1cnc(-c2ccccc2)c(-c2ccccc2)n1
inactive: Potency [1] | Potency [2] | Potency [3] | Potency [4] | Potency [6]

COc1cc2ncnc(Nc3cccc(Cl)c3F)c2cc1OC(=O)N1CCN(C)C[C@H]1C
inactive: Potency [1] | Potency [2] | Potency [3] | Potency [4] | Potency [5] | Potency [6]

O=C1CCC(c2ccccc2)(C2CCN(Cc3ccc(I)cc3)CC2)C(=O)N1 (configuration not stated)
inactive: Potency [1] | Potency [2] | Potency [3] | Potency [4] | Potency [5] | Potency [6]

CNC(=O)c1cc(Oc2ccc3nc(N[C@@H]4CCCC[C@H]4O)sc3c2)ccn1
inactive: Potency [1] | Potency [2] | Potency [4] | Potency [5] | Potency [6]
active: Potency [3] 12 µM

CON(C)C(=O)[C@H](O)[C@H](Cc1ccccc1)NC(=O)c1cc2cc(Cl)ccc2[nH]1
inactive: Potency [1] | Potency [2] | Potency [3] | Potency [4] | Potency [5] | Potency [6]

O=C1CCC(=O)N(O)CCCCCNC(=O)CCC(=O)N(O)CCOCCNC(=O)CCC(=O)N(O)CCCCCN1
inactive: Potency [1] | Potency [2] | Potency [3] | Potency [4] | Potency [5] | Potency [6]

Cc1c(F)cc(C(=O)NC2CC2)cc1-c1c(F)cn2c(C(C)(C)C)nnc2c1F
inactive: Potency [1] | Potency [2] | Potency [3] | Potency [4] | Potency [5] | Potency [6]

CCOC(=O)c1sc(NC(=O)[C@H](C(C)C)n2c(=O)[nH]c3ccccc3c2=O)nc1C
inactive: Potency [1] | Potency [2] | Potency [3] | Potency [4] | Potency [5] | Potency [6]

CC1(C)CCC[C@]2(C)[C@H]3CC(=O)O[C@]3(C)CC[C@@H]12
inactive: Potency [1] | Potency [2] | Potency [3] | Potency [4] | Potency [5] | Potency [6]

O=C(NCc1ccc(F)cc1)C(=O)c1c[nH]c2ccccc12
inactive: Potency [1] | Potency [2] | Potency [3] | Potency [4] | Potency [5] | Potency [6]

Cc1csc(NC(=O)c2ccc(COc3cccc(Cl)c3)o2)n1
inactive: Potency [1] | Potency [2] | Potency [3] | Potency [4] | Potency [5] | Potency [6]
